Measurements published in PubChem BioAssay AID720690 (Broad Institute, 2013).
Potency and affinity values are given separately. Calls of active or inactive are those of the source.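 How the source made its calls: active means every repeat run showing a signal drop whose fitted half-maximal concentration is at most twice the top tested concentration; inconclusive means repeat runs disagree, or flat partial drop, or poor fit; inactive means the rest.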

test: general mammalian cell viability loss – activator set, cherry-pick, cytotoxicity control for miR-122 modulator project, dose response (AID 720690); conditions: HEK293T viability, CellTiter-Glo luminescence, 48 h; series mostly up to 26 µM

| SMILES | outcome |
| --- | --- |
| CCOC(=O)C1CN(S(=O)(=O)c2ccccc2)CCN1S(=O)(=O)c1ccccc1 (centres undefined) | inactive |
| CN1C(=O)c2cc(NC(=O)Nc3ccccc3Cl)ccc2OC[C@H]2O[C@H](CC(=O)O)CC[C@H]21 | inactive |
| Cc1ccc(-n2c(Cc3ccccc3)n[nH]c2=S)cc1 | inactive |
| C[C@H]1CN([C@@H](C)CO)C(=O)c2cc(C#CC3CCCC3)cnc2O[C@H]1CN(C)C(=O)Cc1ccccn1 | inactive |
